# High-throughput results: PubChem, National Center for Advancing Translational Sciences (NCATS)
# BAZ2B inh: BAZ2B (human) inhibition | AID 504333 | AlphaScreen BAZ2B-H3K14Ac peptide displacement | 360,000 tested, 4.4% active | Potency, µM (highest dose often 114 µM), most hits filed as inhibitors; also: nearly all actives have a fitted effect of over 60% in size
#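 AlphaScreen displacement of biotin-H3(5-23)K14Ac peptide (50 nM final) from BAZ2B (50 nM final) in PBS pH 7.4, 0.01% Tween-20; complex preformed 30 min RT, then compounds (top 110 uM) 30 min RT, beads 20 min dark.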
# L3MBTL1 inh: inhibitors of human L3MBTL1; Q9Y468; AlphaScreen L3MBTL1–H3K9me1 peptide binding; Potency, µM (series often up to 57.1 µM), actives largely listed as inhibitors; 230,000 tested, 0.66% active; AID 485360; also: nearly all actives have a fitted effect of over 60% in size
#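 L3MBTL1 (50 nM) pre-complexed 30 min with biotinylated H3(1-15)K9me1 peptide (75 nM), then compounds added for 30 min at room temperature; AlphaScreen streptavidin donor/nickel chelate acceptor beads (10 ug/mL final) read after 30 min dark incubation.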
# PLK1 PBD block: inhibitors of human PLK1 polo-box domain binding. P53350. Plk1 PBD binding of FITC phosphopeptide, fluorescence polarization. Potency, µM, actives largely listed as inhibitors. 360,000 tested, 2.8% active; also: series mostly up to about 57 µM; nearly all actives have a fitted effect of over 65% in size
# JMJD2A Tudor: inhibitors of human JMJD2A Tudor domain; Potency, µM (doses to about 114 µM), hits mostly inhibitors; O75164; AlphaScreen JMJD2A-Tudor / H3K4me3 peptide binding; 390,000 tested, 4.4% active; AID 504339; also: nearly all actives have a fitted effect of over 50% in size
# VDR inh: blocks the human vitamin D receptor; VDR-SRC2-3 peptide fluorescence polarization, 2 h; Potency, µM, usual class: inhibitors; 400,000 tested, 0.93% active; AID 504847
# Target sequence (P11473 whole entry, looked up): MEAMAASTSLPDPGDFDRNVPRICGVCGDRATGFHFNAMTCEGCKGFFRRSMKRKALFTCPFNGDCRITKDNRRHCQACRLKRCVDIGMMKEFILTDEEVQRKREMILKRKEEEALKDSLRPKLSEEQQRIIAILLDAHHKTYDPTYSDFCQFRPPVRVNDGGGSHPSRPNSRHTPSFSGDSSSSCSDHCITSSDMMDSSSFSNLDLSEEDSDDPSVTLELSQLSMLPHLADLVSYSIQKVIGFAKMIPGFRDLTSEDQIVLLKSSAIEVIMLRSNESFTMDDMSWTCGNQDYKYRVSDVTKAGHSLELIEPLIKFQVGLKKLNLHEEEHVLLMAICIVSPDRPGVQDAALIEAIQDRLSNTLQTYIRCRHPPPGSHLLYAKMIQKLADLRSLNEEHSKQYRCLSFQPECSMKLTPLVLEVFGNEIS
#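 Inhibition of the VDR/SRC2-3 peptide interaction is quantified by fluorescence polarization. Compounds (23 nl, pintool) incubate with the reagents for 2 hours at ambient room temperature.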
# HP1b binding inh: blocks HP1-beta chromodomain binding to methylated histone tails; AlphaScreen HP1-beta / biotin-H3K9me3 peptide binding; Potency, µM (doses to about 114 µM), usual class: inhibitors; 390,000 tested, 0.56% active; AID 540317; also: nearly all actives have a fitted effect of over 70% in size
# Target sequence (P83916 whole entry, looked up): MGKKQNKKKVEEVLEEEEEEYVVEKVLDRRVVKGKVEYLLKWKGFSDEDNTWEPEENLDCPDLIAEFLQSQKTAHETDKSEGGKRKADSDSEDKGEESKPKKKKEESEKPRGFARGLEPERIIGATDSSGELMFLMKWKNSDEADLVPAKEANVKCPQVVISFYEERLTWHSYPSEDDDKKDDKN
#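 Compound inhibition of the preformed complex between 50 nM HP1-beta and 50 nM biotinylated H3K9me3 peptide was read by AlphaScreen. Buffer was PBS pH 7.4 with 0.01% Tween-20. Incubations ran 30 min at room temperature, with 10 ug/mL donor/acceptor beads.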
# A number is an active result; - = inactive; ? = inconclusive; . = no result shown; ! = not confirmed by another sample; [ ] = remark or other dose. In the library only some 6.9% were active in any assay of this set; here they are far more common. Calls follow the shape of the dose curve; as a rule, active = well fitted curve in the direction sought with a large enough effect; inconclusive = small, poorly fitted or top-dose-only effect, or another doubt; inactive = no such curve, though single readings can be large; an effect the other way counts as inactive or inconclusive.
SMILES,BAZ2B inh,L3MBTL1 inh,PLK1 PBD block,JMJD2A Tudor,VDR inh,HP1b binding inh
N#CCCN1CCN(C(=S)c2ccc(-c3ccc(Cl)c(Cl)c3)o2)CC1,.,-,10.6µM,50.1µM,-,?
CN1CCN(c2ncnc3c2ncn3[C@H]2CN(Cc3ccc(-c4ccccc4)cc3)C[C@@H](CO)O2)CC1,.,.,-,.,.,.
N#CC1=C(N)Oc2cc(O)ccc2C1c1ccc(Br)s1 (stereo unspecified),-,-,30µM,?,-,-
Cc1nc(N2CCCCC2)sc1C(=O)c1ccc(SCCO)c([N+](=O)[O-])c1,40µM,.,8.4µM,13µM,?,?
COc1ccc(CNC(=O)COC(=O)CN2C(=O)C3CCCCC3C2=O)cc1 (stereo unspecified),.,.,-,.,.,.
CN(C)c1ccc(NC(=O)CSCc2nc3c(nnn3Cc3ccc(F)cc3)c(=O)[nH]2)cc1,?,-,-,50µM,-,-
Cc1cccc(NC(=S)NC(=O)/C=C/c2ccco2)c1,45µM,-,?,?,?,?
Brc1ccc(-c2csc3ncnc(-n4nnc5ccccc54)c23)cc1,-,-,-,-,-,-
Cc1ccccc1C(=O)Nc1nnc(S(=O)(=O)N2CCCCCC2)s1,22µM!,-,-,40µM!,-,?
Cc1ccc(NC(=S)NCC23C=CC(O2)C2C(=O)N(c4ccc(C)cc4)C(=O)C23)cc1 (stereo unspecified),-,-,-,89µM,?,?
c1ccc(-c2ccc(-c3cnc4n3CCCCC4)cc2)cc1,50.1µM,.,-,56.2µM,-,-
CC(C)(C)c1ccc(C(=O)NNc2cc(N3CCCCC3)nc(N3CCCCC3)n2)cc1,10µM,-,-,?,-,7.1µM
CC1(C)Cc2cccc(OCC(O)CN3CCN(c4ccccn4)CC3)c2O1 (stereo unspecified),-,-,-,-,-,-
COc1ccc(N2CCN(CC(O)COc3ccc(F)cc3)CC2)cc1 (stereo unspecified),?,.,-,?,-,-
COc1ccc(C(=O)NCC(c2ccco2)S(=O)(=O)c2cccs2)cc1 (stereo unspecified),?,.,.,-,-,-
c1ccc(-c2ccccc2OCCCCN2CCCCCC2)cc1,50µM,-,-,22µM,-,-
O=S(=O)(N/N=C1/CC(c2ccccc2)Oc2ccccc21)c1ccc(Br)cc1 (stereo unspecified),-,.,-,-,-,-
N#C/C(=C(\O)c1cc(Cl)sc1Cl)c1nc2ccccc2[nH]1,71µM,.,-,-,-,-
C/C(=N\NC(=O)CN(c1ccccc1Br)S(C)(=O)=O)c1cccs1,-,-,26.7µM,22.4µM,-,-
Fc1ccc(/C=N/n2cnn(Cc3ccccc3Cl)c2=S)cc1,-,-,23.8µM,-,?,-
Cc1ccc(Cl)cc1N1CCN(C(=O)CSc2nnc3n2C(C)(C)Cc2ccccc2-3)CC1,-,-,-,89µM,-,-
COCC(=O)Nc1ccc(N2CCCC2)c(S(=O)(=O)Nc2ccccc2OC)c1,-,-,-,-,-,-
O=C(NC(=S)Nc1cc(Cl)ccc1N1CCOCC1)c1ccc(-c2cccc(Cl)c2)o1,-,-,-,-,-,-
COC(=O)C(=C/C(C)=C/c1cccs1)C(=O)OC,-,-,19µM,-,-,?
COc1cccc(NC(=O)COC(=O)COc2ccccc2[N+](=O)[O-])c1,-,-,-,-,-,-
SMILES,BAZ2B inh,L3MBTL1 inh,PLK1 PBD block,JMJD2A Tudor,VDR inh,HP1b binding inh
CC1=C(CC(=O)NCC(=O)NCC(=O)O)c2cc(F)ccc2/C1=C/c1ccc(S(C)=O)cc1 (stereo unspecified),-,.,-,-,-,-
O=C(/C=C/c1ccc(OC(F)F)cc1)Nc1cccc(S(=O)(=O)N2CCOCC2)c1,-,.,-,-,-,-
Clc1ss/c(=N\c2ccccn2)c1Cl,39.8µM,-,-,-,-,-
CC(=O)/C(N=Nc1ccc(C(=O)O)cc1[N+](=O)[O-])=C(\C)O,56.2µM,.,-,-,-,-
CCNc1ccc(S(=O)(=O)N(C)C)cc1[N+](=O)[O-],?,-,-,32µM,-,-
CS(=O)(=O)N1CCN(Cc2ccccc2C(F)(F)F)CC1,-,-,-,-[11.4 µM],-,-
O=C(CNS(=O)(=O)c1c(F)cccc1F)NC1CCCc2ccccc21 (stereo unspecified),.,-,-,-,-,-
Cc1ccccc1CN1CCN(CC2CC3C=CC2C3)CC1 (stereo unspecified),22µM,.,-,5.6µM,-,?
C[C@@H](C(=O)CC(=O)OC(C)(C)C)[C@@H](O)c1ccccc1,-,-,-,-,-,-
CCOC(=O)C1CCCN(Cc2ccccc2OCC)C1 (stereo unspecified),?,-,-,5.62µM,-,?
O=C(Cn1ncc2c3ccccc3n(Cc3ccccc3)c2c1=O)NCCc1ccc(Cl)cc1,-,.,.,-,-,-
Cc1nc(Cc2nnc(SCC(=O)N3c4ccccc4NC(=O)C3(C)C)o2)cs1,.,.,-,.,.,.
O=C1/C(=C/c2cccs2)SC(=S)N1N1CCOCC1,?,-,-,?,-,35µM
Cc1nc(NC(=O)c2ccccc2)sc1-c1csc(Nc2ccc(C(=O)O)cc2)n1,10µM,.,?,22µM,-,40µM
Cc1ccc(CNC(=O)c2ccc(CSCc3ccccc3C)o2)cc1,-,.,.,-,-,-
Cc1nc2cnc(N(C)C)nc2n(-c2ccccc2)c1=O,.,.,.,.,-,.
O=C1/C(=C/c2ccc(N3CCOCC3)o2)SC(=Nc2ccccc2)N1CCc1c[nH]c2ccccc12,?,-,-,?,79µM,-
Cc1ccc(OCC(=O)N/N=C\c2c(C)[nH]n(-c3ccccc3)c2=O)c([N+](=O)[O-])c1,?,-,-,?,-,-
O=C(NCc1ccco1)c1ccc(COc2ccccc2Cl)cc1,-,-,-,56.2µM,-,-
O=C(Nc1ccc(N2CCC(N3CCCCC3)CC2)c(C(=O)O)c1)c1ccccc1,?,.,.,-,-,-
Oc1ccccc1C=NCCN1CCN(CCN=Cc2ccccc2O)C1c1ccccc1O (stereo unspecified),.,.,-,22.4µM,-,-
CCOC(=O)C1CCCN(C(=O)Cc2ccc(Cl)cc2)C1 (stereo unspecified),-,.,-,-,-,-
COc1cc(NC(=O)CCc2nnc3ccc(N4CCOCC4)nn23)cc(OC)c1OC,-,.,-,-,-,-
O=C(c1cccnc1)N1CCN(Cc2cccc(F)c2)CC1,31.6µM,.,-,1.58µM,-,44.7µM
O=S(=O)(c1cccc(C(F)(F)F)c1)N1CCC(c2cc(-c3cccc4ccccc34)n[nH]2)CC1,?,-,18.9µM,39.8µM,?,-
COc1ccc2c(c1)cc1c(=O)n(CC(=O)NC3CCCCC3)nc(C)n12,-,.,.,-,-,-
CC(NC(=O)c1cccnc1Sc1ccccc1)c1ccc(S(N)(=O)=O)cc1 (stereo unspecified),-,.,-,-,-,-
CCc1nc2oc(C(=O)c3ccccc3)c(N)c2c2c1COC(C)(C)C2,.,-,-,-,-,-
COc1cc(O)c(C(CCN2CCCC(C)C2)c2cc(OC)c(OC)c(OC)c2)c(OC)c1 (stereo unspecified),-,.,-,-,-,-
Nc1nc(NCc2c(F)cccc2Cl)nn1-c1ccccc1,?,.,27µM,?,-,-
